PubChem BioAssay (NCI)
The panel holds about 83,000 compounds, 20% with a hit somewhere; the sample as a whole holds those more often.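 Activity criterion: percent growth below 10, measured after cells in 96-well plates were exposed to a single compound concentration for 48 hours.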 Calls of active or inactive are those of the source.

These compounds were tested on HL-60(TB) leukemia (assay: NCI-60 one-dose screen, 48 h (100 = growth as untreated, 0 = no growth, -100 = all killed)). Details: 10 µM unless noted.

Row | Structure (SMILES) | growth
1 | CC(=O)c1nnn(-c2c(C(=O)n3nc(C)cc3C)sc(=S)n2-c2ccccc2)c1C | 110% (inactive)
2 | Cc1ccc(NC(=O)CNc2cc(C(N)=O)cc(F)c2C)c(Cl)c1 | 133% (inactive)
3 | CS(=O)(=O)Nc1cc(-c2ccc3ncc(C#N)c(NCc4ccccc4)c3c2)cnc1Cl | -29.2% (active)
4 | Fc1ccc(-c2cc3nc(C(Cl)Cl)nc(-c4ccc(F)cc4)n3n2)cc1 | -1.81% (active)
5 | Cc1cn(-c2cc(NC(=O)c3cncc(C#Cc4cnc5ccc(O[C@H]6CCOC6)nn45)c3)cc(C(F)(F)F)c2)cn1 | 37.6% (inactive)
6 | Cc1ccccc1NC(=O)Nc1nc2ccc([N+](=O)[O-])cc2s1 | -27.7% (active)
7 | NS(=O)(=O)c1ccc(Nc2nc(N/N=C/c3c[nH]c4ccccc34)nc(Nc3ccccc3)n2)cc1 | 34.4% (inactive)
8 | COc1cc(/C=C/C(=O)c2cc(OC)c(OC)c(OC)c2)ccc1OCc1ccc(F)cc1 | 9.93% (active)
9 | COC(=O)C(Cc1ccccc1)Nc1nc(NC(Cc2ccccc2)C(=O)OC)nc(N2CCOCC2)n1 (stereo unspecified) | 103% (inactive)
10 | N/C(=N\C(N)=N\c1nc2ccccc2s1)c1ccc2ccccc2c1 | 99.8% (inactive)
11 | NC(N)=Nc1ccc(Oc2cccc(Nc3ccc(Cl)c(C(F)(F)F)c3)c2)cn1 | -68% (active)
12 | CNC(=O)c1cc(Oc2ccc3c(c2)sc2nc(-c4ccc(N(C)C)cc4)cn23)ccn1 | 5.28% (active)
13 | O=C(Nc1cccc(C(F)(F)F)c1)c1cc(-c2ccc(F)cc2F)ccc1O | -40.7% (active)
14 | COC(=O)C1CN(S(=O)(=O)/N=C2\NC(=O)NC2=C(Cl)Cl)C1 | 101% (inactive)
15 | C/C(=C(/C)C1CC1CCNC1CCC(NC(=O)OC(C)(C)C)CC1)c1ccccc1 (stereo unspecified) | 56.6% (inactive)
16 | C=C1C(=O)O[C@@H]2C[C@@H](C)/C=C\C(=O)[C@](C)(OC(C)=O)C[C@H](OC(=O)/C(C)=C\C)[C@@H]12 | -3.8% (active)
17 | COc1ccc2c(ccn2C(=O)N2c3ccccc3Sc3ccccc32)c1 | 13.7% (inactive)
18 | CS(=O)(=O)c1ccc(-c2nc3ccccn3c2/C=N/Nc2nc(-c3ccc(Br)cc3)cs2)cc1 | 107% (inactive)

Row | Structure (SMILES) | growth
19 | NS(=O)(=O)c1ccc(Nc2nc(SCC(=O)c3ccc(Cl)cc3)nc3ccccc23)cc1 | 103% (inactive)
20 | NS(=O)(=O)c1nnc(/N=C/c2c(O)[nH]c3ccccc23)s1 | 123% (inactive)
21 | CCNC(=O)Oc1ccc(/C(=C(/C)c2ccc(OC)cc2)c2ccc(OCCN3CCCCCC3)cc2)cc1 | 22.5% (inactive)
22 | Cc1c(F)cc(C(N)=O)cc1NCC(=O)Nc1ccc([N+](=O)[O-])cc1 | 132% (inactive)
23 | O=c1/c(=C\c2ccc(-c3ccccc3)o2)sc2nc(-c3ccccc3)nn12 | 107% (inactive)
24 | CN(C)CC(=O)Nc1nc(-c2cccc(NS(=O)(=O)c3cccc4c(N(C)C)cccc34)c2)cs1 | 80.8% (inactive)
25 | COc1cc2oc(-c3cccc(NC(=O)c4cccc([N+](=O)[O-])c4)c3)cc(=O)c2c(OC)c1OC | 68.9% (inactive)
26 | c1ccc(C(c2nc3ncncc3[nH]2)N2CSc3nc4ccccc4n3C2)cc1 (stereo unspecified) | 108% (inactive)
27 | C#CC(=O)N(c1ccc(OC)cc1OC)C(C(=O)NCC(=O)OCC)c1cccs1 (stereo unspecified) | -51.2% (active)
28 | COc1cc2nc(-c3ccc(C)cc3)cc(OCCCNCC3CCCO3)c2cc1OC (stereo unspecified) | 48.6% (inactive)
29 | Nc1ncc(-c2ccc3ncnc(N4CCc5cc(F)c(Cl)cc54)c3c2)cc1CO | -23.4% (active)
30 | COC(=O)C(C)NS(=O)(=O)/N=C1\NC(=O)NC1=C(Cl)Cl (stereo unspecified) | 98.7% (inactive)
31 | Oc1ccccc1-c1nnc(SCc2ccc(O)c3ncccc23)n1-c1ccccc1 | 4.52% (active)
32 | O=C(O)c1ccc(-n2cc(CNc3ccc(F)cc3)c(-c3ccc(C(F)(F)F)cc3)n2)cc1 | 87.1% (inactive)
33 | O=C(N/N=C/c1ccc[nH]1)c1[nH]c2ccc(Br)cc2c1-c1ccccc1 | -39.1% (active)
34 | O=C(CSc1nnc(-c2ccc(Cl)cc2)n1-c1ccccc1)Nc1ccc(F)cc1 | 95.3% (inactive)
35 | Cc1cc(C(NC(=O)CCCCCNc2cccc3c2C(=O)N(C2CCC(=O)NC2=O)C3=O)c2ccc3c(c2)OC(F)(F)O3)c(O)c2ncccc12 (stereo unspecified) | 19.7% (inactive)
36 | COc1cc(-c2nc(SCCC(C)C)nc(NNC(=O)c3ccncc3)c2C#N)cc(OC)c1OC | 116% (inactive)
